Seven molecules from PubChem BioAssay (NCI) can be followed below.

Some test systems named below: RPMI-8226 leukemia; OVCAR-8 ovarian; OVCAR-5 ovarian; OVCAR-4 ovarian; SK-OV-3 ovarian; IGROV1 ovarian; OVCAR-3 ovarian; HS 578T breast; NCI/ADR-RES ovarian; T-47D breast; BT-549 breast; MDA-MB-435 melanoma; SW-620 colon; MCF7 breast; HCT-116 colon; KM12 colon; HCC-2998 colon.
Holding throughout (assay): NCI-60 one-dose screen, 48 h (100 = growth as untreated, 0 = no growth, -100 = all killed)
Conditions in all cases: 10 µM unless noted

This is part of a sample that, as a whole, favours compounds with a hit. Of some 83,000 tested, about 20% had one in any assay.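 Growth was measured after 48 h exposure to one concentration of compound in 96-well plates. Values under 10 count as active.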 A number with no mark means an inactive call. Calls of active or inactive are those of the source.

Take `CCN(CC)CCCC(C)Nc1ccnc2c(OC)cccc12` (stereo unspecified): the growth with RPMI-8226 leukemia was 103%; in the assay with OVCAR-8 ovarian, 106%; in the assay on OVCAR-5 ovarian it was 102%; in the assay on OVCAR-4 ovarian, 111%; in the assay on SK-OV-3 ovarian, 117%; in the assay on IGROV1 ovarian it was 109%. Also, the growth in the assay with OVCAR-3 ovarian is 146%; in the assay on HS 578T breast it was 127%; in the assay on NCI/ADR-RES ovarian, 110%; in the assay with T-47D breast, 119%; in the assay with BT-549 breast it was 118%; in the assay on MDA-MB-435 melanoma it was 118%. Also, the growth in the assay on SW-620 colon was 115%; in the assay with MCF7 breast, 101%; in the assay on HCT-116 colon, 112%; in the assay on KM12 colon, 113%.

With `CN(C)CC(=O)Nc1ccc(Cn2nnc3c2C(=O)c2nnn(Cc4ccc(NC(=O)CN(C)C)cc4)c2C3=O)cc1`, the growth in the assay with RPMI-8226 leukemia was -34% (active); in the assay with OVCAR-8 ovarian, -31.6% (active); in the assay on OVCAR-5 ovarian, -35.7% (active); with OVCAR-4 ovarian, -94.9% (active); with SK-OV-3 ovarian, -44% (active); in the assay with IGROV1 ovarian it was -74.4% (active). The growth with OVCAR-3 ovarian is -59.1% (active); with HS 578T breast it was 7.7% (active); in the assay on T-47D breast, -51.7% (active); with BT-549 breast, -89.7% (active); in the assay with MDA-MB-435 melanoma, -87.5% (active); with SW-620 colon it was -27.3% (active). Further, the growth with MCF7 breast was -61.6% (active); in the assay with HCT-116 colon, -87.7% (active); in the assay with HCC-2998 colon it was -51.2% (active); in the assay with KM12 colon it was -54.6% (active).

Consider `COc1ccc(-c2cc(C(=O)N=Nc3c(O)[nH]c4ccccc34)no2)cc1`, for which the growth is 96.9% with RPMI-8226 leukemia; 103% with OVCAR-8 ovarian; 97.7% with OVCAR-5 ovarian; 105% in the assay on OVCAR-4 ovarian; 103% with SK-OV-3 ovarian; 102% in the assay with IGROV1 ovarian. In addition, the growth was 108% in the assay on OVCAR-3 ovarian; 95.3% in the assay on HS 578T breast; 102% with NCI/ADR-RES ovarian; 98% in the assay with T-47D breast; 109% in the assay on BT-549 breast; 102% in the assay on MDA-MB-435 melanoma. In addition, the growth is 96.9% in the assay with SW-620 colon, 100% in the assay on HCT-116 colon, 107% with HCC-2998 colon and 101% with KM12 colon.

In the case of `NC(=S)N/N=C/c1cc(-c2cccc(N)c2)ccn1`, the growth in the assay on RPMI-8226 leukemia was 12.2%; in the assay with OVCAR-8 ovarian it was 21.6%; in the assay with OVCAR-5 ovarian it was 46.1%; in the assay on OVCAR-4 ovarian it was 47.3%; in the assay on SK-OV-3 ovarian, 27.5%; in the assay on IGROV1 ovarian, 16%. In addition, the growth in the assay on OVCAR-3 ovarian is 40.8%; in the assay on HS 578T breast, 38.1%; in the assay with NCI/ADR-RES ovarian it was 21.2%; in the assay on T-47D breast, 10.8%; in the assay with BT-549 breast it was 55.4%; in the assay on MDA-MB-435 melanoma, 32.9%. Further, the growth with SW-620 colon was 35.6%; in the assay on MCF7 breast, 21.9%; with HCT-116 colon, 28.4%; with KM12 colon it was 30%.

Turning to `N#Cc1ccc(NC(=O)Nc2ccc(Cc3ccc(NC(=O)Nc4ccc(C#N)cc4)cc3)cc2)cc1`, the growth in the assay on RPMI-8226 leukemia was -2.1% (active); with OVCAR-8 ovarian, 38.7%; with OVCAR-5 ovarian, 69.6%; with OVCAR-4 ovarian, 15%; in the assay on SK-OV-3 ovarian, 68.6%; in the assay on IGROV1 ovarian, 29.6%. The growth with OVCAR-3 ovarian was 18.8%; in the assay on HS 578T breast it was 47.9%; in the assay on NCI/ADR-RES ovarian, 52.7%; in the assay with BT-549 breast, 20.7%; in the assay with MDA-MB-435 melanoma, 7.5% (active); in the assay on SW-620 colon it was 34%. For the same molecule, the growth in the assay with MCF7 breast is 6.82% (active); with HCT-116 colon it was 18.8%; with HCC-2998 colon, 40.1%; with KM12 colon, 18.7%.

For `O=C1C=CC(Nc2ccccc2[N+](=O)[O-])C1Nc1ccccc1[N+](=O)[O-]` (stereo unspecified), the growth was -17.4% (active) in the assay with RPMI-8226 leukemia; 31% in the assay with OVCAR-8 ovarian; 12.3% in the assay with OVCAR-5 ovarian; 3.47% (active) in the assay with OVCAR-4 ovarian; 109% in the assay with SK-OV-3 ovarian; 86% with IGROV1 ovarian. Further, the growth was -81.3% (active) in the assay with OVCAR-3 ovarian; 32% in the assay on HS 578T breast; -26.8% (active) with NCI/ADR-RES ovarian; -58.7% (active) with BT-549 breast; 8.78% (active) in the assay with MDA-MB-435 melanoma; -71.6% (active) with SW-620 colon. Further, the growth in the assay with MCF7 breast is -77.3% (active); in the assay with HCT-116 colon it was -89.5% (active); in the assay with HCC-2998 colon it was 6.76% (active); in the assay with KM12 colon it was 58.3%.

For the molecule `COc1ccc(C(=O)/C=C/c2cc3ccccc3[nH]c2=O)cc1`, the growth was 15.3% in the assay on RPMI-8226 leukemia; 20.4% in the assay on OVCAR-8 ovarian; 52.2% in the assay on OVCAR-5 ovarian; 58.6% with OVCAR-4 ovarian; 53% with SK-OV-3 ovarian; 50.5% in the assay with IGROV1 ovarian. In addition, the growth in the assay on OVCAR-3 ovarian is -19% (active); in the assay on HS 578T breast, 53.6%; with NCI/ADR-RES ovarian, -5.27% (active); in the assay with T-47D breast, 33.8%; in the assay with BT-549 breast it was 21.3%; with MDA-MB-435 melanoma, 29.9%. The growth with SW-620 colon is -21% (active); with HCT-116 colon, 8.02% (active); in the assay with KM12 colon, -32% (active).
